The results in this text go back to article PMC7862700, “An all-to-all approach to the identification of sequence-specific readers for epigenetic DNA modifications on cytosine”.

Common to all, as to assay: DAPPL (digital affinity profiling via proximity ligation, sequencing); 10 mM Tris-HCl pH 7.5, 50 mM NaCl, 1 mM DTT, 4% glycerol, room temperature, 30 min; GST-TFs on glutathione beads, 16-mer random dsDNA library, 0.1% formaldehyde crosslink after washing; high values mean tight binding
Details in all cases: protein: recombinant; tags: N-terminal GST; dsDNA, one strand shown

One test addresses T1, FLI1 (Homo sapiens, UniProt Q01543 1-452).
T1 sequence: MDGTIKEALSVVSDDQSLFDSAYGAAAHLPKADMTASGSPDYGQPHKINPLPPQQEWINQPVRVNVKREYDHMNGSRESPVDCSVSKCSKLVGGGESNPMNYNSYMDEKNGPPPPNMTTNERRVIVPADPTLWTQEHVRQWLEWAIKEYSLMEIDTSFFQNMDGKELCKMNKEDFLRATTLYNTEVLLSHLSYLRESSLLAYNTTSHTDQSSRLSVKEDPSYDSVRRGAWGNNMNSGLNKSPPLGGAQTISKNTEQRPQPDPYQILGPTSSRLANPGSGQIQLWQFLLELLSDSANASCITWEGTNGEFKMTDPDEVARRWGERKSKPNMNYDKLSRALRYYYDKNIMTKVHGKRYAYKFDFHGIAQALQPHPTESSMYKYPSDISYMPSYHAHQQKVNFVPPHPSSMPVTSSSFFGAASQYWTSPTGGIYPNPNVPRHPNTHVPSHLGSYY
A digest of the protocol: (§1)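 Human transcription factors carrying a GST fusion were produced in yeast, bound to glutathione beads, tagged with DNA barcodes and pooled together with a tag-only sample. Each pool was held with 200 nmole of a random double-stranded 16-mer DNA library in Tris/NaCl/DTT/glycerol buffer for 30 min at room temperature, then washed, crosslinked in 0.1% formaldehyde, proximity-ligated with BsaI/T4 ligase (1 h, 37 °C), PCR-amplified and sequenced on an Illumina NextSeq500. Binding signal is the read frequency of each hexamer for a given factor divided by its frequency in the tag-only sample.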

A further test deals with T2, ELK1 (Homo sapiens, UniProt P19419 1-428).
T2 sequence: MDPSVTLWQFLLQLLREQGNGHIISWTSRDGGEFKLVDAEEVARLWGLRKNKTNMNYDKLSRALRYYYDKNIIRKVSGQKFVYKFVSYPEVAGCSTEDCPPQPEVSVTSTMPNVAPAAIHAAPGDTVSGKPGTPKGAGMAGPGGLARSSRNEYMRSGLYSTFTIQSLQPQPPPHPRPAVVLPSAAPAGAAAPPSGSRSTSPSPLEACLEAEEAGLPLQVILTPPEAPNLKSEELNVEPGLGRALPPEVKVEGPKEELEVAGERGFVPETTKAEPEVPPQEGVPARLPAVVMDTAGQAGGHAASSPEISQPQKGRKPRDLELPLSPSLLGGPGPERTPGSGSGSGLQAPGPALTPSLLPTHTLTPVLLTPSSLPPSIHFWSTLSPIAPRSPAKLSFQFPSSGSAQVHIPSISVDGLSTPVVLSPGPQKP
In short, it runs like this:
as §1

A further test has as its target T3, GABPA (Homo sapiens, UniProt Q06546 1-454).
T3 sequence: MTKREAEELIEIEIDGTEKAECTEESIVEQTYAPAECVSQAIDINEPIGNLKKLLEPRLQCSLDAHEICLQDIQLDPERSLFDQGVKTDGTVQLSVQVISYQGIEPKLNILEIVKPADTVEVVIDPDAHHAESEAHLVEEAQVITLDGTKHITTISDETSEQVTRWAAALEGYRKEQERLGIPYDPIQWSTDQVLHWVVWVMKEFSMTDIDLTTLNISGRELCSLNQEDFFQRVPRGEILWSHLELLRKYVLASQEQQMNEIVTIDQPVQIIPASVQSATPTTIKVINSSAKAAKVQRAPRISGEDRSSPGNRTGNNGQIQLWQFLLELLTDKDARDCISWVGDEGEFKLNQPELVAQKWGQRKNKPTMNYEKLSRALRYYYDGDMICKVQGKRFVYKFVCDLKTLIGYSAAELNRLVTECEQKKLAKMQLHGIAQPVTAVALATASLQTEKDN
In short, it runs like this: as §1

In a further test the target is ELF1 (Homo sapiens, UniProt P32519 1-619). A digest of the protocol: as §1
A further test concerns the target T4, EHF (Homo sapiens, UniProt Q9NZC4 1-300).
T4 sequence: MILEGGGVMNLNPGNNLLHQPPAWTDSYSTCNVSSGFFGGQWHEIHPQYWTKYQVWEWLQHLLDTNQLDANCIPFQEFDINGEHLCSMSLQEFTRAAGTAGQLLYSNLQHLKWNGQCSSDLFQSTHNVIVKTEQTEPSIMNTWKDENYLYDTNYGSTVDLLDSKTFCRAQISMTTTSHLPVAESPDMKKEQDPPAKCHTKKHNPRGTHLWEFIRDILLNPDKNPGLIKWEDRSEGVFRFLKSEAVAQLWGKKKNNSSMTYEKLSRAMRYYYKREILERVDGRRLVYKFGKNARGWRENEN
In short, it runs like this: as §1

In another test the target is SPI1 (Homo sapiens, UniProt P17947 1-270). A digest of the protocol: as §1
The next test has as its target SPIB (Homo sapiens, UniProt Q01892 1-262). A digest of the protocol: as §1
Another test concerns the target T5, ELK3 (Homo sapiens, UniProt P41970 1-407).
T5 sequence: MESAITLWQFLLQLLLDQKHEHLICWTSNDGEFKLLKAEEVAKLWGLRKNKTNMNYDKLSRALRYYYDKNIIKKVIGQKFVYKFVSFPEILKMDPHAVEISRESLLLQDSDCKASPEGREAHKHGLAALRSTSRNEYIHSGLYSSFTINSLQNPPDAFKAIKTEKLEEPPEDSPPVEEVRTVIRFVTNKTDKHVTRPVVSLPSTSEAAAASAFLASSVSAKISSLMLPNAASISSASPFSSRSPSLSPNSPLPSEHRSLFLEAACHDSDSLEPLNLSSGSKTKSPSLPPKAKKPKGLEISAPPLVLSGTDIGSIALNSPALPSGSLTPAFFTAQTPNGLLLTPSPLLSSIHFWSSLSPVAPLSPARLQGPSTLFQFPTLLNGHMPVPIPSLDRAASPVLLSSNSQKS
A digest of the protocol:
as §1

The target in the next test is T6, ERG (Homo sapiens, UniProt P11308 1-479).
T6 sequence: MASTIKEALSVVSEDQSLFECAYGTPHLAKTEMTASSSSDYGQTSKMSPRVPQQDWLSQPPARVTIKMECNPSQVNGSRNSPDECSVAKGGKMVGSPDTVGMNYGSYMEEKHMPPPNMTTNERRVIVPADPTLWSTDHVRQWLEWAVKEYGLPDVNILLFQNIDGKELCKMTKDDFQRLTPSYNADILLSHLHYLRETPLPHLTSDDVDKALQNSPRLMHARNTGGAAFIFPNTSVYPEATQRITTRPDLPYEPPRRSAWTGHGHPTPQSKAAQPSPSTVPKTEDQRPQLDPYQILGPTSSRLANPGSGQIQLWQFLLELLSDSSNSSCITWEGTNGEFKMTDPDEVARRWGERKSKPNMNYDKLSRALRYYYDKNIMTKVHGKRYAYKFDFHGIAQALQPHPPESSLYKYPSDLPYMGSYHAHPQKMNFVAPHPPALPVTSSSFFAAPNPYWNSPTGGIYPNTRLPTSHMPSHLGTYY
A digest of the protocol:
as §1

Sequence of ELF1 (P32519 whole entry): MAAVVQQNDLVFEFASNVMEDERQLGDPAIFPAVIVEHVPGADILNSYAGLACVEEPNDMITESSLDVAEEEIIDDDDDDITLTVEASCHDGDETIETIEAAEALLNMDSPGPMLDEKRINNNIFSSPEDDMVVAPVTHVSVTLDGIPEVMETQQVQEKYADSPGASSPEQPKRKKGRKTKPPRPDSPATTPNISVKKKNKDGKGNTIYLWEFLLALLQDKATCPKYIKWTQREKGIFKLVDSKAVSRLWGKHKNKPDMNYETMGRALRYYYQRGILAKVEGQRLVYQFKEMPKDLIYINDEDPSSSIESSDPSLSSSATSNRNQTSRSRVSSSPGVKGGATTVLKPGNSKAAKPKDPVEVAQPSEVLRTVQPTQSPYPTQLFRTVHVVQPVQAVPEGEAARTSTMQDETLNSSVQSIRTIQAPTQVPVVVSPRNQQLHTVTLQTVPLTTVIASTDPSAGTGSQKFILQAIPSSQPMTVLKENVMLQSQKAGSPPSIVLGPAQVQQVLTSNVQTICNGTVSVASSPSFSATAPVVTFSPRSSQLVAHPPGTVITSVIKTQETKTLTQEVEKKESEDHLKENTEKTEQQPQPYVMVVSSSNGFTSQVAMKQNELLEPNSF
Sequence of SPIB (Q01892 whole entry): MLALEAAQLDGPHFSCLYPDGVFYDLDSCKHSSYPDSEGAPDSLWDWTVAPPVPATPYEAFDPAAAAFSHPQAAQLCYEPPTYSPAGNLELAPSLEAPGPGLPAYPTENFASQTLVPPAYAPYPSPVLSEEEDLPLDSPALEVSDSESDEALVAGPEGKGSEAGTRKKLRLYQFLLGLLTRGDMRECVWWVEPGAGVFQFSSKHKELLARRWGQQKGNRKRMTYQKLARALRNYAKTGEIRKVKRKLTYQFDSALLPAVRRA

Take CGCCAA: the binding signal with FLI1 was 1.03 fold enrichment (6-mer frequency, TF over GST control); in the test with ELK1, 1.02 fold enrichment (6-mer frequency, TF over GST control); in the test with GABPA, 1.03 fold enrichment (6-mer frequency, TF over GST control); with ELF1, 1.08 fold enrichment (6-mer frequency, TF over GST control); with EHF, 1.04 fold enrichment (6-mer frequency, TF over GST control); with SPI1 it was 1.04 fold enrichment (6-mer frequency, TF over GST control). Also, the binding signal with SPIB was 1.02 fold enrichment (6-mer frequency, TF over GST control); with ELK3, 1.06 fold enrichment (6-mer frequency, TF over GST control).

Take TGAGCT: the binding signal was 1.15 fold enrichment (6-mer frequency, TF over GST control) with FLI1; 1.08 fold enrichment (6-mer frequency, TF over GST control) with ELK1; 1.05 fold enrichment (6-mer frequency, TF over GST control) in the test with GABPA; 1.02 fold enrichment (6-mer frequency, TF over GST control) with ELF1; 1.16 fold enrichment (6-mer frequency, TF over GST control) in the test with EHF; 1.05 fold enrichment (6-mer frequency, TF over GST control) in the test with ELK3.

In the case of AGCTAA, the binding signal with FLI1 was 1.08 fold enrichment (6-mer frequency, TF over GST control); in the test with ELK1 it was 1.05 fold enrichment (6-mer frequency, TF over GST control); with ERG, 1.06 fold enrichment (6-mer frequency, TF over GST control); with ELF1, 1.02 fold enrichment (6-mer frequency, TF over GST control); with EHF, 1.08 fold enrichment (6-mer frequency, TF over GST control); with SPI1 it was 1.08 fold enrichment (6-mer frequency, TF over GST control). Besides, the binding signal is 1.01 fold enrichment (6-mer frequency, TF over GST control) in the test with SPIB and 1.01 fold enrichment (6-mer frequency, TF over GST control) with ELK3.

As for AAAGCC, the binding signal in the test with FLI1 was 1.05 fold enrichment (6-mer frequency, TF over GST control); in the test with ELK1, 1.05 fold enrichment (6-mer frequency, TF over GST control); with GABPA, 1.04 fold enrichment (6-mer frequency, TF over GST control); with ELF1, 1.08 fold enrichment (6-mer frequency, TF over GST control); in the test with SPIB, 1 fold enrichment (6-mer frequency, TF over GST control).

Turning to GTTTGG, the binding signal was 1.07 fold enrichment (6-mer frequency, TF over GST control) in the test with FLI1; 1.07 fold enrichment (6-mer frequency, TF over GST control) with ELK1; 1.04 fold enrichment (6-mer frequency, TF over GST control) with GABPA; 1.05 fold enrichment (6-mer frequency, TF over GST control) with ELF1; 1.01 fold enrichment (6-mer frequency, TF over GST control) in the test with SPI1; 1.1 fold enrichment (6-mer frequency, TF over GST control) with SPIB.

TACAAG: the binding signal with FLI1 was 1.06 fold enrichment (6-mer frequency, TF over GST control); with ELK1, 1.03 fold enrichment (6-mer frequency, TF over GST control); with ERG, 1.04 fold enrichment (6-mer frequency, TF over GST control); in the test with ELF1, 1.06 fold enrichment (6-mer frequency, TF over GST control); in the test with EHF, 1.09 fold enrichment (6-mer frequency, TF over GST control); with ELK3, 1.04 fold enrichment (6-mer frequency, TF over GST control).

With CCGGTC, the binding signal with FLI1 is 1.17 fold enrichment (6-mer frequency, TF over GST control); with ELK1, 1.18 fold enrichment (6-mer frequency, TF over GST control); in the test with ERG, 1.3 fold enrichment (6-mer frequency, TF over GST control); in the test with ELF1 it was 1.14 fold enrichment (6-mer frequency, TF over GST control); with EHF it was 1.1 fold enrichment (6-mer frequency, TF over GST control); with SPI1, 1.01 fold enrichment (6-mer frequency, TF over GST control). The binding signal in the test with SPIB was 1.08 fold enrichment (6-mer frequency, TF over GST control); with ELK3 it was 1.18 fold enrichment (6-mer frequency, TF over GST control).

For the sequence TAAAGC, the binding signal with FLI1 is 1.03 fold enrichment (6-mer frequency, TF over GST control); in the test with ELK1, 1.12 fold enrichment (6-mer frequency, TF over GST control); with GABPA, 1.11 fold enrichment (6-mer frequency, TF over GST control); with ELF1 it was 1.05 fold enrichment (6-mer frequency, TF over GST control); with EHF it was 1.02 fold enrichment (6-mer frequency, TF over GST control); in the test with SPI1 it was 1.05 fold enrichment (6-mer frequency, TF over GST control). Further, the binding signal with SPIB is 1.06 fold enrichment (6-mer frequency, TF over GST control); with ELK3 it was 1.09 fold enrichment (6-mer frequency, TF over GST control).

On to CAGATT, for which the binding signal in the test with FLI1 is 1.07 fold enrichment (6-mer frequency, TF over GST control); with ELK1, 1.05 fold enrichment (6-mer frequency, TF over GST control); with ERG, 1.06 fold enrichment (6-mer frequency, TF over GST control); with ELF1 it was 1 fold enrichment (6-mer frequency, TF over GST control); with EHF, 1.01 fold enrichment (6-mer frequency, TF over GST control); with SPI1, 1.03 fold enrichment (6-mer frequency, TF over GST control). Further, the binding signal was 1.02 fold enrichment (6-mer frequency, TF over GST control) with SPIB and 1.12 fold enrichment (6-mer frequency, TF over GST control) with ELK3.
